Assay results from PubChem BioAssay (Tox21).
Records with an inconclusive call do not appear. Unmarked numbers belong to inactive results. The source made the active and inactive calls. Calls follow the shape of the dose curve; as a rule, active = well fitted activation curve with a large enough effect in the signal ratio in the repeat runs (not every such curve was filed as active); inconclusive = weak or mixed curves; inactive = flat fitted curve, though single readings scatter; the % refers to the signal ratio.

Experiment: p53 small molecule agonists, cell-based qHTS assay (AID 1963582)
Details: HCT-116 p53RE-bla reporter, beta-lactamase FRET ratio, 16 h; series mostly up to 66 µM; activation: at the top concentration
Text: National Center for Advancing Translational Sciences [NCATS]
Division of Preclinical Innovation [DPI]
U.S. Environmental Protection Agency [EPA]
National Institutes of Environmental Health Sciences [NIEHS]
National Toxicology Program [NTP]
U.S. Food and Drug Administration [FDA]
p53, a tumor suppressor protein, is activated following cellular insult, including DNA damage and other cellular stresses. The activation of p53 regulates cell fate by inducing DNA repair, cell cycle arrest, apoptosis, or cellular senescence. The activation of p53, therefore, is a good indicator of DNA damage and other cellular stresses. […] The activation of the reporter gene under culture conditions can be detected by fluorescence intensity. This cell line was used to screen the Tox21 10K compound library in a 1536-well plate format and to identify agonists that activate the p53 signaling pathway.
Tox21 Assay Protocol Summary:
The p53RE-bla cells were dispensed at 4,000 cells/5 ul/well in 1536-well black wall/clear bottom plates using a Multidrop dispenser. After the assay plates were incubated at a 37 C/5% CO2 incubator for 5 hours, 23 nL of compounds dissolved in DMSO, positive controls or DMSO only was transferred to the assay plate by a pin tool. The plates were incubated at 37 C for 16 hours. After 1 uL of LiveBLAzerTM B/G FRET substrate was added using a Flying Reagent Dispenser, the plates were incubated at room temperature for 2 hours, and fluorescence intensity was measured by an Envision plate reader.
% is scaled to controls: 0 for no effect and ±100 for the full control effect; potency is read from the fitted curve at half-maximal effect.

Row | Structure (SMILES) | activation | Potency
1 | CCOP(=S)(S)OCC | -2.72% | 
2 | Oc1ccc2c3c1O[C@H]1[C@@H](O)C=C[C@H]4[C@@H](C2)NCC[C@@]341 | 2.05% | 
3 | CC(C)(C)NCC(O)c1ccccc1Cl (stereo not given) | -0.199% [at 30.3 µM] | 
4 | [Cl][Sn]([Cl])([Cl])[Cl] | -0.196% | 
5 | C=CC(=O)N(C)C | 0.176% | 
6 | N#Cc1c(Cl)cccc1Cl | -2.28% | 
7 | CC(C)(C)NCC(O)c1cc(Cl)c(N)c(C(F)(F)F)c1 (stereo not given) | -0.219% [at 30.3 µM] | 
8 | CC(Cl)(Cl)Cl | 4.57% | 
9 | CNC(=O)Oc1cc(C)cc(C(C)C)c1 | -0.789% | 
10 | [Cl][Sb]([Cl])[Cl] | 9.97% | 
11 | CCC(COC(=O)c1cc(OC)c(OC)c(OC)c1)(c1ccccc1)N(C)C (stereo not given) | -3.96% [at 30.3 µM] | 
12 | CC(C)(C)C(O)/C(=C\c1ccc(Cl)cc1Cl)n1cncn1 (stereo not given) | 9.21% | 
13 | ClCCCCl | 5.47% | 
14 | COC1CC(=C(c2cccs2)c2cccs2)C[N+](C)(C)C1 (stereo not given) | -0.754% [at 30.3 µM] | 
15 | CC(Cc1ccc2c(c1)OCO2)NO (stereo not given) | 0.553% | 
16 | Clc1ccc(C2(Cn3cncn3)CC(Br)CO2)c(Cl)c1 (stereo not given) | -7.79% | 
17 | Oc1ccccc1Br | -3.01% | 
18 | O=C(O)C(Br)CBr (stereo not given) | 4.77% | 
19 | CC(CC(C#N)(c1ccccc1)c1ccccc1)N(C)C (stereo not given) | -2.75% | 
20 | CNC(=O)O/N=C(\C)SC | -0.486% | 

Row | Structure (SMILES) | activation | Potency
21 | Cn1sc(Cl)cc1=O | -0.422% | 
22 | CC(=O)[C@H]1CC[C@H]2[C@@H]3CC[C@H]4C[C@H](O)CC[C@]4(C)[C@H]3C(=O)C[C@]12C | -3.59% [at 30.3 µM] | 
23 | Clc1cc2c(cc1Cl)Oc1cc(Cl)c(Cl)cc1O2 | 1.03% [at 0.249 µM] | 
24 | Cc1ccc(N(SC(F)(Cl)Cl)S(=O)(=O)N(C)C)cc1 | 0.343% | 
25 | COC(=O)C1(O)c2ccccc2-c2ccccc21 | -0.329% | 
26 | CC(C)CBr | 5.93% | 
27 | O=C(CBr)OCc1ccccc1 | 5.26% | 
28 | CSc1nc(N=[N+]=[N-])nc(NC(C)C)n1 | -5.22% | 
29 | CCOc1ccc(C(C)(C)COCc2cccc(Oc3ccccc3)c2)cc1 | -2.29% | 
30 | CC(C)(C)NC[C@H](O)c1ccc(O)cc1Cl | 4.98% [at 30.3 µM] | 
31 | O=C1C(Cl)C(CCl)CN1c1cccc(C(F)(F)F)c1 (stereo not given) | -0.421% | 
32 | CC(Cc1ccccc1)N(C)Cc1ccco1 (stereo not given) | -1.71% [at 30.3 µM] | 
33 | C#C[C@]1(O)C=C[C@H]2[C@@H]3CCC4=CC(=O)CC[C@@H]4[C@H]3CC[C@@]21CC | 0.297% [at 30.3 µM] | 
34 | CCOP(=S)(OCC)Oc1nc(Cl)n(C(C)C)n1 | -4.04% | 
35 | S=C=Nc1cccc2ccccc12 | -3.85% | 
36 | [CH3][Hg][Cl] |  | 36.3 µM (active)
37 | C[N+](C)(C)CCOC(=O)C(O)(c1ccccc1)c1ccccc1 | -0.0684% [at 30.3 µM] | 
38 | CCOP(=S)(OCC)Oc1ccc(Cl)cc1Cl | -4.63% | 
39 | COc1cc(C=O)cc2c1[C@H](COC(N)=O)[C@]1(OC(C)=O)ON2C[C@H]2[C@@H]1N2C(C)=O |  | 3.63 µM (active)
40 | CC(C)[C@H](C(=O)OC(C#N)c1cccc(Oc2ccccc2)c1)c1ccc(OC(F)F)cc1 (stereo not given in full) | -0.475% | 
